Screening data from PubChem.
This is a sample that favours compounds with a hit; in the whole collection about 6.9% have one here.
HCV NS3h FP = hepatitis C NS3 helicase inhibition, primary screen; NS3h Cy5-dT15 DNA binding, fluorescence polarization; inhibition, % at 100 µM; actives 1.6% (n = 16,000);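 active means inhibition above the average over every tested compound plus 3 SD, cut at about 40% in these data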
Cy5 interf NS3h = enhances or quenches Cy5 fluorescence in NS3h assay; AID 720488; Cy5-dT15 DNA with NS3h, fluorescence interference; actives lie on both sides; signal over control mean, under 1 quenches; actives 6% (n = 16,000); fluorescence interference ratio at 100 µM;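 active means compound fluorescence over control fluorescence at most 0.8, a quencher, or at least a set upper limit, an enhancer; inactive means ratio between 0.8 and the set upper limit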
HCV NS3h conf = hepatitis C NS3 helicase inhibition, confirmation | shares compounds with HCV NS3h FP | NS3h binding to Cy5-dT15 DNA, fluorescence polarization | inhibition, % at 100 µM | actives 20% (n = 240);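 active means percent inhibition of 50% or more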
SSB FP counter = E. coli SSB-DNA binding inhibition, NS3h counter-screen | E. coli SSB binding Cy5-dT15, fluorescence polarization | inhibition, % at 100 µM | actives 40% (n = 240) | shares compounds with HCV NS3h FP;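 active means inhibition of at least 50%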;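 further: displacers lower Cy5 polarization so higher inhibition means more SSB displaced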
Target sequence (P0AGE0 whole entry, looked up): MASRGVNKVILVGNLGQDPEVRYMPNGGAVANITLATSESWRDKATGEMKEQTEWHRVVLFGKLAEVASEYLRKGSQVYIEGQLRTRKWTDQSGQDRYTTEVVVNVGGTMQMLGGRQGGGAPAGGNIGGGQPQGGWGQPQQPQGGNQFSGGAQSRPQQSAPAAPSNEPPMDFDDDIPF
Cy5 SSB fluor CB = enhances or quenches Cy5-DNA fluorescence with E. coli SSB; shares compounds with HCV NS3h FP; Cy5-dT15/E. coli SSB fluorescence interference; actives lie on both sides; fluorescence interference ratio at 100 µM; actives 8% (n = 240); AID 720487;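 active means fluorescence interference ratio at or above 1.2, signal boosting, or at or below 0.8, signal quenching; inactive means ratio between 0.8 and 1.2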;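 further: ratio of compound well signal to mean negative control signal so 1 means no effect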
Cy5 fluor confirm = confirmation counter-screen for HCV NS3 helicase inhibitors: fluorescence interference. AID 720489. shares compounds with HCV NS3h FP. fluorescence interference ratio at 100 µM, hits read low. Cy5-dT15 DNA/NS3h fluorescence interference counterscreen. actives 44% (n = 240);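 active means fluorescence interference ratio at or below 0.8 quencher or at or above a set limitenhancer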;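 further: ratio of compound fluorescence to mean of negative controls so 1 means no interference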
* = called active by the depositor; ! = not confirmed by another sample.

SMILES	HCV NS3h FP	Cy5 interf NS3h	others
O=C1NC(=O)C(=Cc2ccccc2OCCOc2ccc([N+](=O)[O-])cc2)C(=O)N1	22	0.82
N#CC1=C(N)Oc2c(c(=O)oc3ccccc23)C1c1cccc([N+](=O)[O-])c1 (configuration not stated)	19	1.1
COc1ccc2[nH]cc(CCN)c2c1	7	0.76*
COc1ccc(C=C2C(=O)NC(=S)NC2=O)c(OC)c1	11	0.78*
CN(C)C(=O)C(c1ccccc1)c1ccccc1	-1	0.96
Cc1ccc(S(=O)(=O)n2cc(C=C3C(=O)NC(=O)NC3=O)c3ccccc32)cc1	16	0.7*
O=C1NC(=S)N(c2ccc(Br)cc2)C(=O)/C1=C/c1ccc(-c2ccccc2C(=O)O)o1	33	1
Cc1ccc(-n2c(C)cc(/C=C3\C(=O)NC(=S)N(c4ccccc4)C3=O)c2C)cc1	0	0.97
Cc1cccc(N2C(=O)/C(=C/c3ccc(OCc4cccc(C(=O)O)c4)cc3)C(=O)NC2=S)c1	-6	1
O=C1NC(=S)NC(=O)C1=Cc1ccc(OCc2cccc(C(=O)O)c2)cc1	58*	1.1	HCV NS3h conf=38;SSB FP counter=89*;Cy5 SSB fluor CB=0.9;Cy5 fluor confirm=0.9
O=C1NC(=O)C(=Cc2ccccc2Cl)C(=O)N1	22	1.1
O=C(CN1CCCC1=O)NCc1ccccc1	16	1
COc1ccc(C(=O)NC(Cc2cnc[nH]2)C(=O)O)cc1 (configuration not stated)	0	1.1
CC(Nc1ccc([N+](=O)[O-])c2cccnc12)c1ccc(Br)cc1 (configuration not stated)	26	0.68*
CCOc1ccc(N2C(=O)NC(=O)/C(=C\c3ccc(Sc4nc5ccccc5[nH]4)o3)C2=O)cc1	8	1
O=C1NC(=O)N(c2ccc3c(c2)OCO3)C(=O)/C1=C/c1ccc(OCc2cccc(C(=O)O)c2)cc1	48*	1.1	HCV NS3h conf=20;SSB FP counter=58*;Cy5 SSB fluor CB=0.95;Cy5 fluor confirm=0.75*
Cc1c(C=O)c2ccccc2n1Cc1ccc(Cl)cc1	5	1
O=[N+]([O-])c1ccc(N2CCNCC2)cc1NCCOc1ccccc1	1	0.7*
O=[N+]([O-])c1ccc(NCC(O)c2ccccc2)c2ncccc12 (configuration not stated)	36	0.65*
Cc1cc(-c2ccc(C=C3C(=O)NC(=O)NC3=O)o2)ccc1[N+](=O)[O-]	11	0.76*
O=C1/C(=C/c2ccccn2)N2CCC1CC2	-14	0.97
COc1cccc(CN2CCN(C(=O)Cc3ccccc3)CC2)c1OC	-24	1
COC(=O)C(=O)/C(=C\c1ccc(-c2ccccc2[N+](=O)[O-])o1)C(=O)c1ccccc1	16	0.94
O=C(Nc1ccc(Cl)cc1C(=O)c1ccccc1)c1cncc(Br)c1	11	0.94
CCC1(c2ccccc2)C(=O)NC(=O)N(C(=O)c2cccc(F)c2)C1=O (configuration not stated)	4	1
SMILES	HCV NS3h FP	Cy5 interf NS3h	others
Cc1ccc(N2C(=O)/C(=C/c3ccc(-c4cccc(C(=O)O)c4)o3)C(=O)NC2=S)cc1	83*	1	HCV NS3h conf=55*;SSB FP counter=105*;Cy5 SSB fluor CB=0.81;Cy5 fluor confirm=0.93
Nc1ccc(Oc2ccc(N)c(N)c2)cc1N	0	0*
Cc1cccc(N2C(=O)NC(=O)/C(=C/c3ccc(-c4ccc(C(=O)O)c(Cl)c4)o3)C2=O)c1	28	1
O=Cc1cn(Cc2ccc(Cl)c(Cl)c2)c2ccccc12	-5	0.94
O=[N+]([O-])c1ccc(N2CCCC2)c(F)c1Br	-3	0.84
CN1CCN(c2ccc([N+](=O)[O-])c(NC3CC3)c2)CC1	4	0.87
Cc1cc(C=C2C(=O)NC(=S)NC2=O)c(C)n1-c1ccccc1	-1	1
COC(=O)c1[nH]cnc1C(=O)Nc1ccc(Cl)cc1C(=O)c1ccccc1	16	0.72*!
CC(=O)NC1(c2ccccc2)CC(C)N(C)CC1C (configuration not stated)	0	1.1
Oc1ccc(Br)cc1CN1CCN(Cc2cccc(F)c2)CC1	0	0.98
Cc1ccc(C=C2C(=O)NC(=O)NC2=O)cc1[N+](=O)[O-]	34	0.94
COc1ccc(C=C2C(=O)NC(=O)NC2=O)c(OC)c1	61*	0.85	HCV NS3h conf=46;SSB FP counter=17;Cy5 SSB fluor CB=0.99;Cy5 fluor confirm=0.99
O=C1c2ccccc2-c2onc3c(Br)cc(N4CC4)c1c23	8	0.78*
CCc1ccc(N2C(=O)NC(=O)/C(=C/C=C/c3ccco3)C2=O)cc1	42*	0.84
COc1ccccc1CN1CCN(Cc2cc(Br)ccc2O)CC1	-3	1
Cc1ccc(C=C2C(=O)NC(=S)N(c3ccccc3F)C2=O)s1	42*	1.1
O=C1NC(=S)NC(=O)C1=Cc1ccc(OCc2cccc3ccccc23)cc1	53*	0.9	HCV NS3h conf=29;SSB FP counter=66*;Cy5 SSB fluor CB=0.85;Cy5 fluor confirm=0.87
COc1ccccc1/C=C1/C(=O)C2CCN1CC2	4	1.1
CCNc1cc2oc(=O)cc(C(F)(F)F)c2cc1C	36	0.96
O=C(CF)NC(Nc1ccc(Br)cc1)C(Cl)(Cl)Cl (configuration not stated)	0	0.92
COC(=O)c1cccc(-c2ccc(C=C3C(=O)NC(=S)NC3=O)o2)c1	21	0.75*
COc1ccccc1N1C(=O)NC(=O)/C(=C\c2ccc(O)cc2)C1=O	29	0.96
O=C(NC(O)C(Cl)(Cl)Cl)C1CC=CCC1 (configuration not stated)	11	1.1
O=C1NC(=S)N(c2ccccc2F)C(=O)C1=Cc1ccco1	106*	0.65*	HCV NS3h conf=113*;SSB FP counter=123*;Cy5 SSB fluor CB=0.77*;Cy5 fluor confirm=0.83
Cc1ccc(N2C(=O)NC(=O)/C(=C\c3ccc(-c4ccc(Cl)c(C(=O)O)c4)o3)C2=O)cc1	62*	0.99	HCV NS3h conf=75*;SSB FP counter=62*;Cy5 SSB fluor CB=0.92;Cy5 fluor confirm=1
SMILES	HCV NS3h FP	Cy5 interf NS3h	others
O=C1NC(=O)N(c2ccccc2)C(=O)/C1=C\c1ccc(-c2ccc(C(=O)O)cc2)o1	83*	0.95	HCV NS3h conf=91*;SSB FP counter=94*;Cy5 SSB fluor CB=0.84;Cy5 fluor confirm=0.76*
O=S(=O)(c1cc(Cl)c(O)c(Cl)c1)c1cc(Cl)c(O)c(Cl)c1	2	1
Cc1cc(C=C2C(=O)NC(=O)NC2=O)c(C)n1C	-2	0.93
COc1cc(C=C2C(=O)N(C)C(=O)N(C)C2=O)ccc1OCCOc1ccccc1	5	0.95
O=C1NC(=O)C(=Cc2ccc(OCc3cccc(C(=O)O)c3)cc2)C(=O)N1	-4	1.1
Cc1cc(C)cc(-n2c(C)cc(C=C3C(=O)NC(=O)NC3=O)c2C)c1	0	1
Cc1nc2ccc(I)cc2c(=O)n1-c1ccc([N+](=O)[O-])cc1Cl	2	0.81
O=C1NC(=O)N(c2ccc(Br)cc2)C(=O)/C1=C/C=C/c1ccccc1	12	1.1
CC1=[N+]([O-])C(C(=O)c2ccccc2)N(O)C1(C)C (configuration not stated)	2	1
CCn1cc(C=C2C(=O)NC(=O)NC2=O)c2ccccc21	7	0.73*
CCc1ccc(CN2CCN(C(=O)COc3ccc(Cl)cc3)CC2)cc1	11	0.98
